The term AC50 denotes the concentration at which the activity in the assay is half-maximal.

Screen size: about 16,000 compounds; about 5,100 (32%) were called active. Another 25% or so got no clear call; they are omitted. The list shows a part of the results. Values without a mark were called inactive. Calls follow the shape of the dose curve; as a rule, active = well fitted curve in the direction sought with a large enough effect; inconclusive = small, poorly fitted or top-dose-only effect, or effect the other way; inactive = no such curve, though single readings can be large or run the other way.

61 compounds from PubChem BioAssay AID1851 (National Center for Advancing Translational Sciences (NCATS), 2009) can be followed below.
% is scaled to controls: 0 for no effect and ±100 for the full control effect.

The target of the assay is Cytochrome P450 3A4 (Homo sapiens) (UniProt P08684). The assay can be described thus: Cytochrome panel assay with activity outcomes. The following applies: recombinant CYP, pro-luciferin dealkylation, luminescence, p450-cyp3a4; series mostly up to 57.1 µM; activity, negative = inhibition: at the top concentration.
Sequence of Cytochrome P450 3A4 (Homo sapiens) (P08684 whole entry, looked up): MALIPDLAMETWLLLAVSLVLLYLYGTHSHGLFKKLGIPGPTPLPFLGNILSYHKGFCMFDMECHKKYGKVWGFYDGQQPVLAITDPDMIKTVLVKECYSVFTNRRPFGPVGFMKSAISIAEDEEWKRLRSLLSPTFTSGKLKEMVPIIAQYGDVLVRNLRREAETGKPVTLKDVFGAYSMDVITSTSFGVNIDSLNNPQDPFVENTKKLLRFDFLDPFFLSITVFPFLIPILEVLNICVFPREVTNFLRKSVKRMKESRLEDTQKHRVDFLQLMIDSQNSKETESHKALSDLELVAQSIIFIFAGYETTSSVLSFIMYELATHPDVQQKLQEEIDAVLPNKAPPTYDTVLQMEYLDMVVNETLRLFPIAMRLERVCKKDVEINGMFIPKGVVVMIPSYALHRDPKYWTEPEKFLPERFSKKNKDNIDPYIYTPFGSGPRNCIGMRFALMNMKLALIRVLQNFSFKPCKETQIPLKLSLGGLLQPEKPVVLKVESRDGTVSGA
Take `O=C(O)[C@H](CCc1ccccc1)N1C(=O)c2ccccc2C1=O`: the activity, negative = inhibition was 9.26% [at 11.4 µM]. Take `CC(C)c1ccc(O)c(NC(=O)c2ncn[nH]2)c1`: the AC50 is 10 µM (active). As for `Cc1cnc(CNc2nc(-c3ccoc3)nc3ccccc23)cn1`, the AC50 is 12.6 µM (active). Take `Cc1ccc(C)c(-c2cc(C(=O)NCc3cccs3)c3ccccc3n2)c1`: the AC50 is 1.41 µM (active). In the case of `O=C1NC(c2cccc([N+](=O)[O-])c2)=CCN1c1ccccc1O`, the “activity, negative = inhibition” value was -24.7%.

In the case of `CCn1c(COc2ccc(C)cc2)nnc1SCc1ccc(C#N)cc1`, the AC50 is 2 µM (active).

With `COc1ccc(N2C(=O)CC(S/C(N)=N/N=C(\C)c3cccs3)C2=O)cc1` (stereo unspecified), the AC50 was 14.1 µM (active).

As to `Cn1c(=O)c2c(nc(Cc3ccccc3)n2CC(=O)O)n(C)c1=O`, the activity, negative = inhibition was -2.47% [at 11.4 µM].

Turning to `Clc1cccc(Nc2ncnc3ccc(Br)cc23)c1`, the AC50 was 14.1 µM (active).

With `COc1nc(OCCNC(C)=O)nc(N(C)C)n1`, the activity, negative = inhibition is 4.84% [at 2.29 µM]. In the case of `COc1ccc(Oc2ncc3nc(-c4cc(F)cc(F)c4)c(=O)n(C)c3n2)cc1`, the AC50 was 5.01 µM (active).

`Nc1nc(SC/C=C\c2ccccc2)c2[nH]cnc2n1`: the half-maximal activity concentration (AC50) is 2.51 µM (active). On the same count and under the same terms, then `O=C(NCCCN1CCCCCC1)[C@@H](c1ccccc1)C1CCCCC1`, with 3.98 µM (active). In the case of `CCCCc1ccc(NC(=S)NCc2cccs2)cc1`, the activity, negative = inhibition is -10% [at 2.29 µM]. As for `Cc1ccc(OCCOCCn2ccnc2)c(Br)c1`, the AC50 is 0.562 µM (active). Turning to `COC(=O)c1nnn(Cc2ccccc2)c1N`, the “activity, negative = inhibition” value is -10.5%.

For `C=CCn1c(Cc2c[nH]c3ccccc23)nnc1SCC(=O)NCc1ccccc1`, the activity, negative = inhibition is -3.87% [at 2.29 µM].

As for `CN(C)C(=O)CN(c1ccc2c(c1)OCO2)S(C)(=O)=O`, the AC50 was 25.1 µM (active). On the same count and under the same terms, then `CCN1C(=O)[C@H]2[C@H]3[C@H](O)[C@H](O)C/C(=N/O[C@@H](C)c4cc(-c5c(C)cc(C)cc5C)no4)[C@@H]3CC[C@@H]2C1=O`, with 3.98 µM (active); and `O=C(Nc1nccs1)c1sc2cc(Cl)ccc2c1Cl`, with 10 µM (active). Turning to `C=CCc1cccc(C2Nc3ccccc3C(=O)N2O)c1O` (stereo unspecified), the AC50 is 20 µM (active).

For the compound `Oc1c(Br)cc(CN(Cc2cc(Br)c(O)c(Br)c2)C2CCCCC2)cc1Br`, the activity, negative = inhibition was -9.71% [at 11.4 µM]. The same measure, in the same setting: the same measure for `C/C(CC/C(C)=N/O)=N/O`: -10.6% [at 11.4 µM]; for `CCON=C1C(C)(C)C(C)(C)C(C)(C)C1(C)C`: -9.31% [at 11.4 µM]. Turning to `COc1ncc2nc(-c3cccs3)c(=O)n(CCC#N)c2n1`, the AC50 was 10 µM (active). For `N#Cc1cc2[nH]c(=O)c(=O)[nH]c2cc1[N+](=O)[O-]`, the “activity, negative = inhibition” value was -23%. Still for that read-out and setting: the same measure for `CN(C)CCC=C1c2ccccc2CCc2ccccc21`: -25.3%.

Regarding `CN(C)Cc1ccccc1-c1ccc2ncnc(N3CCOCC3)c2c1`, the AC50 is 20 µM (active).

Take `FC(F)Sc1ccc(N=C2NN=C(c3ccc4c(c3)OCCO4)CS2)cc1`: the AC50 was 12.6 µM (active). Consider `Cc1ccc(NC2=NC(c3ccccc3)n3c(nc(C)cc3=O)N2)c(C)c1` (stereo unspecified), for which the AC50 was 14.1 µM (active). In the case of `c1ccc(-c2nc3ccccc3o2)nc1`, the “activity, negative = inhibition” value was -18.2%.

For `COc1cccc(Nc2ncc3nc(C)c(=O)n(-c4ccccc4)c3n2)c1`, the concentration at half-maximal activity (AC50) was 15.8 µM (active).

Turning to `CCOC(=O)C[C@@H](C(=O)OCC)[C@@H]1CCCCC1=O`, the “activity, negative = inhibition” value was -10.4% [at 11.4 µM]. On the same count and under the same terms, the same measure for `COc1nc(/C(N)=N/O)nc(N2CCCCC2)n1`: -1.23%.

For `Clc1ccccc1-c1nccc(NCCN2CCOCC2)n1`, the AC50 is 15.8 µM (active). Still for that read-out and setting: the same measure for `COc1ccc(-c2nc3cnc(OC)nc3n(Cc3cccc(OC)c3)c2=O)cc1`: 2.51 µM (active).

As for `CN(C)C(=O)/N=N\C(=O)N(C)C`, the “activity, negative = inhibition” value is -6.3%.

As to `c1ccc2c(CC3NCCN3)cccc2c1`, the activity, negative = inhibition was -5.75% [at 11.4 µM]. Same read-out and setting: the same measure for `COc1ccc(COC(=O)N/N=C2/C[C@@H](O)[C@@H](O)[C@@H]3[C@@H]4C(=O)N(C(C)(C)C)C(=O)[C@H]4CC[C@@H]23)cc1`: -13.5% [at 11.4 µM].

As for `Cc1ccc(/C=C2\SC(=S)N(CCCC(=O)Nc3ccccn3)C2=O)cc1`, the activity, negative = inhibition is -14.5% [at 2.29 µM]. Same read-out and setting: then `O=C1c2ccccc2-c2ccc(NC(=O)[C@H]3CCCC[C@@H]3C(=O)O)cc21`, with -29% [at 11.4 µM]. For `Cc1n[nH]c(=O)[nH]c1=O`, the activity, negative = inhibition is -9.3% [at 25.6 µM]. Turning to `c1cncc(-c2cncnc2-n2ccnc2)c1`, the AC50 is 7.94 µM (active).

Turning to `Nc1nc(SCCc2ccccc2)c2[nH]cnc2n1`, the AC50 is 2.51 µM (active). As to `NC(=NCCCCCCN=C(N)/N=C(\N)Nc1ccc(Cl)cc1)/N=C(\N)Nc1ccc(Cl)cc1`, the activity, negative = inhibition is -12.9% [at 25.6 µM]. With `Cc1cc2nc(C)n(CCCN)c2cc1C`, the AC50 entry was “inactive”.

Turning to `CCOC(=O)c1ccccc1NC(=O)/C(C)=C/C(=O)O`, the “activity, negative = inhibition” value was -19.6%. Consider `c1ccc(CCN2CCN=C2Cc2ccccc2)cc1`, for which the activity, negative = inhibition is 7.9% [at 11.4 µM].

In the case of `CCN(CC)c1ccc2cc(C(C)=O)c(=O)oc2c1`, the “activity, negative = inhibition” value was -19.1%. In the case of `O=C(Nc1ccccc1)N(Cc1ccccc1)CC(O)C(F)(F)F` (stereo unspecified), the “activity, negative = inhibition” value is -16%. The same measure, in the same setting: the same measure for `Cc1ccc(SCc2[nH]nc3c2C(C(C)C)C(C#N)=C(N)O3)cc1` (stereo unspecified): -16.4% [at 2.29 µM]; for `O=C(O)C1CC2(C1)CC(C(=O)O)C2` (stereo unspecified): 5.16% [at 11.4 µM]. Turning to `COC(=O)CSC(C(=O)Nc1ccc(C)c(C)c1)c1ccccc1` (stereo unspecified), the AC50 is 3.98 µM (active). Same read-out and setting: then `O=C(CSCc1ccccc1)Nc1cccc(C(=O)Nc2ccccc2C(=O)O)c1`, with 14.1 µM (active). As to `O=C(O)CCC(=O)c1ccc2sc3ccccc3c2c1`, the activity, negative = inhibition was -21.1% [at 11.4 µM]. Regarding `CCOc1ccccc1/C=C(\C#N)C(N)=O`, the activity, negative = inhibition is -4.52% [at 11.4 µM].

Consider `Cc1nc2ccccc2nc1-c1ccc(N=[N+]([O-])c2ccc(-c3nc4ccccc4nc3C)cc2)cc1`, for which the activity, negative = inhibition was 3.4% [at 11.4 µM].

With `CC(=O)Nc1nnc(CCN2CCCCC2)s1`, the “activity, negative = inhibition” value was 18%.

Consider `CC(=O)Nc1ccc(NC(=O)c2ccccc2CC[N+](=O)[O-])cc1`, for which the AC50 is 1.78 µM (active).

`CN(C)c1oc(-c2ccccc2)nc1C#N`: the “activity, negative = inhibition” value is -21.4%. On the same count and under the same terms, the same measure for `CCC(=O)c1ccc(OCC(O)CN2CCCCC2)cc1` (stereo unspecified): 13.7%.
